# Experimental data published in the supplement of paper PMC8728848.
# This excerpt belongs to a sample that is enriched for the strongest signals.
# B1: Apa (Mycobacterium tuberculosis), Rv1860 (protein)
# chain: MHQVDPNLTRRKGRLAALAIAAMASASLVTVAVPATANADPEPAPPVPTTAASPPSTAAAPPAPATPVAPPPPAAANTPNAQPGDPNAAPPPADPNAPPPPVIAPNAPQPVRIDNPVGGFSFALPAGWVESDAAHFDYGSALLSKTTGDPPFPGQPPPVANDTRIVLGRLDQKLYASAEATDSKAAARLGSDMGEFYMPYPGTRINQETVSLDANGVSGSASYYEVKFSDPSKPNGQIWTGVIGSPAANAPDAGPPQRWFVVWLGTANNPVDKGAAKALAESIRPLVAPPPAPAPAPAEPAPAPAPAGEVAPTPTTPTPQRTLPA
# Columns and labels:
# Experiment in all cases: glycan array binding signal (z-score within array); higher = stronger binding
# Conditions in all cases: glycan notation: IUPAC condensed, linker removed
# [1] = target: Fuc(a1-2)Gal(b1-3)GalNAc(a1-3)[Fuc(a1-2)]Gal(b1-4)Glc
# Outline: (§1)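 The Consortium for Functional Glycomics database supplied 3228 glycan arrays, of which those lacking an available protein sequence were dropped. The binding signal, a within-array Z-score, was averaged across arrays of the same protein sequence and across linkers. Negative scores can be read as non-binding.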
# [2] = target: Fuc(a1-2)Gal(b1-3)GalNAc(b1-3)Gal
# Outline: as §1
# Fuc(a1-2)Gal(b1-4)Glc6S = target: Fuc(a1-2)Gal(b1-4)Glc6S
# Outline: as §1
# [3] = target: Fuc(a1-2)Gal6S(b1-3)GlcNAc6S
# Outline: as §1
# [4] = target: Fuc(a1-2)Gal6S(b1-4)Glc6S
# Outline: as §1
# [5] = target: Fuc(a1-2)[Gal(a1-3)]Gal(b1-3)GlcNAc(b1-2)Man(a1-3)[Fuc(a1-2)[Gal(a1-3)]Gal(b1-3)GlcNAc(b1-2)Man(a1-6)]Man(b1-4)GlcNAc(b1-4)[Fuc(a1-6)]GlcNAc
# Outline: as §1
# [6] = target: Fuc(a1-2)[Gal(a1-3)]Gal(b1-4)[Fuc(a1-3)]Glc
# Outline: as §1
# [7] = target: Fuc(a1-2)[Gal(a1-3)]Gal(b1-4)[Fuc(a1-3)]GlcNAc
# Outline: as §1
# [8] = target: Fuc(a1-2)[GalNAc(a1-3)]Gal(b1-3)GalNAc(a1-3)[Fuc(a1-2)]Gal(b1-4)GlcNAc
# Outline: as §1
# [9] = target: Fuc(a1-2)[GalNAc(a1-3)]Gal(b1-3)GalNAc(b1-3)Gal(a1-4)Gal(b1-4)Glc
# Outline: as §1
# [10] = target: Fuc(a1-2)[GalNAc(a1-3)]Gal(b1-4)GlcNAc
# Outline: as §1
# [11] = target: Fuc(a1-3)[Gal(b1-4)]Glc6S
# Outline: as §1
# [12] = target: Fuc(a1-3)[Gal(b1-4)]GlcNAc(b1-3)Gal(b1-4)[Fuc(a1-3)]GlcNAc
# Outline: as §1
# [13] = target: Fuc(a1-3)[Gal(b1-4)]GlcNAc6S
# Outline: as §1
# Fuc(a1-4)GlcNAc = target: Fuc(a1-4)GlcNAc
# Outline: as §1
# Gal(b1-3)GlcNAc(b1-2)Man = target: Gal(b1-3)GlcNAc(b1-2)Man
# Outline: as §1
# [14] = target: Gal(b1-3)GlcNAc(b1-2)Man(a1-3)[Gal(b1-3)GlcNAc(b1-2)Man(a1-6)]Man(b1-4)GlcNAc(b1-4)GlcNAc
# Outline: as §1
# [15] = target: Gal(b1-3)GlcNAc(b1-3)Gal(b1-3)GlcNAc
# Outline: as §1
# Gal(b1-3)GlcNAc6S = target: Gal(b1-3)GlcNAc6S
# Outline: as §1
# [16] = target: Gal(b1-4)GalNAc(b1-3)[Fuc(a1-2)]Gal(b1-4)GlcNAc
# Outline: as §1
# [17] = target: Gal(b1-4)GlcNAc(a1-6)Gal(b1-4)GlcNAc
# Outline: as §1
# [18] = target: Gal(b1-4)GlcNAc(b1-2)Man(a1-3)[Gal(b1-4)GlcNAc(b1-2)Man(a1-6)]Man(b1-4)GlcNAc(b1-4)[Fuc(a1-6)]GlcNAc
# Outline: as §1
# [19] = target: Gal(b1-4)GlcNAc(b1-2)[Gal(b1-4)GlcNAc(b1-4)]Man(a1-3)[GlcNAc(b1-4)][Gal(b1-4)GlcNAc(b1-2)[Gal(b1-4)GlcNAc(b1-6)]Man(a1-6)]Man(b1-4)GlcNAc(b1-4)GlcNAc
# Outline: as §1
# [20] = target: Gal(b1-4)GlcNAc(b1-3)Gal(b1-3)GlcNAc
# Outline: as §1
# [21] = target: Gal(b1-4)GlcNAc(b1-3)Gal(b1-4)GlcNAc
# Outline: as §1
# Gal(b1-4)GlcNAc6P = target: Gal(b1-4)GlcNAc6P
# Outline: as §1
# [22] = target: GalNAc(b1-4)GlcNAc(b1-2)Man
# Outline: as §1
# GalNAc(b1-4)GlcNAc6S = target: GalNAc(b1-4)GlcNAc6S
# Outline: as §1
# GalNAc6S(b1-4)GlcNAc = target: GalNAc6S(b1-4)GlcNAc
# Outline: as §1
# Glc(b1-4)Glc = target: Glc(b1-4)Glc
# Outline: as §1
# Glc(b1-6)Glc = target: Glc(b1-6)Glc
# Outline: as §1
# [23] = target: GlcNAc(b1-2)Man(a1-3)[GlcNAc(b1-4)][GlcNAc(b1-2)Man(a1-6)]Man(b1-4)GlcNAc(b1-4)[Fuc(a1-6)]GlcNAc
# Outline: as §1
# [24] = target: GlcNAc(b1-2)[GlcNAc(b1-4)]Man(a1-3)[GlcNAc(b1-2)Man(a1-6)]Man(b1-4)GlcNAc(b1-4)GlcNAc
# Outline: as §1
# [25] = target: GlcNAc(b1-2)[GlcNAc(b1-4)]Man(a1-3)[GlcNAc(b1-4)][GlcNAc(b1-2)[GlcNAc(b1-6)]Man(a1-6)]Man(b1-4)GlcNAc(b1-4)[Fuc(a1-6)]GlcNAc
# Outline: as §1
# [26] = target: GlcNAc(b1-3)Gal(b1-4)GlcNAc(b1-3)[GlcNAc(b1-3)Gal(b1-4)GlcNAc(b1-3)]GalNAc
# Outline: as §1
# [27] = target: GlcNAc(b1-3)[GlcNAc(b1-6)]GalNAc
# Outline: as §1
# [28] = target: GlcNAc(b1-6)Gal(b1-4)GlcNAc
# Outline: as §1
# GlcNAc(b1-6)GalNAc = target: GlcNAc(b1-6)GalNAc
# Outline: as §1
# [29] = target: Man(a1-2)Man(a1-6)[Man(a1-3)]Man(a1-6)[Man(a1-2)Man(a1-2)Man(a1-3)]Man
# Outline: as §1
# Man(a1-6)Man = target: Man(a1-6)Man
# Outline: as §1
# MurNAc(b1-4)GlcNAc = target: MurNAc(b1-4)GlcNAc
# Outline: as §1
# [30] = target: Neu5Ac(a2-3)Gal(b1-3)[GlcNAc(b1-6)]GalNAc
# Outline: as §1
# [31] = target: Neu5Ac(a2-3)Gal(b1-4)GlcNAc(b1-2)Man(a1-3)[Neu5Ac(a2-3)Gal(b1-4)GlcNAc(b1-2)Man(a1-6)]Man(b1-4)GlcNAc(b1-4)GlcNAc
# Outline: as §1
# [32] = target: Neu5Ac(a2-3)Gal(b1-4)GlcNAc(b1-2)Man(a1-3)[Neu5Ac(a2-3)Gal(b1-4)GlcNAc(b1-2)Man(a1-6)]Man(b1-4)GlcNAc(b1-4)[Fuc(a1-6)]GlcNAc
# Outline: as §1
# [33] = target: Neu5Ac(a2-3)Gal(b1-4)GlcNAc(b1-2)Man(a1-3)[Neu5Ac(a2-6)Gal(b1-4)GlcNAc(b1-2)Man(a1-6)]Man(b1-4)GlcNAc(b1-4)GlcNAc
# Outline: as §1
# [34] = target: Neu5Ac(a2-3)Gal(b1-4)[Fuc(a1-3)]GlcNAc(b1-6)[Neu5Ac(a2-3)Gal(b1-3)]GalNAc
# Outline: as §1
# [35] = target: Neu5Ac(a2-3)Gal6S(b1-4)GlcNAc
# Outline: as §1
# [36] = target: Neu5Ac(a2-3)Gal6S(b1-4)[Fuc(a1-3)]GlcNAc
# Outline: as §1
# [37] = target: Neu5Ac(a2-6)Gal(b1-4)GlcNAc(b1-2)Man(a1-3)[Neu5Ac(a2-3)Gal(b1-4)GlcNAc(b1-2)Man(a1-6)]Man(b1-4)GlcNAc(b1-4)GlcNAc
# Outline: as §1
# [38] = target: Neu5Ac(a2-6)Gal(b1-4)GlcNAc(b1-3)Gal(b1-4)GlcNAc(b1-6)[Gal(b1-3)]GalNAc
# Outline: as §1
# Neu5Ac(b2-6)GalNAc = target: Neu5Ac(b2-6)GalNAc
# Outline: as §1
# Neu5Gc(a2-3)Gal(b1-4)Glc = target: Neu5Gc(a2-3)Gal(b1-4)Glc
# Outline: as §1
binder,measurement,setting,value
B1,glycan array binding signal (z-score),[1],2.08
same,glycan array binding signal (z-score),[2],4.21
same,glycan array binding signal (z-score),Fuc(a1-2)Gal(b1-4)Glc6S,-0.06
same,glycan array binding signal (z-score),[3],2.87
same,glycan array binding signal (z-score),[4],1.9
same,glycan array binding signal (z-score),[5],0.338
same,glycan array binding signal (z-score),[6],-0.318
same,glycan array binding signal (z-score),[7],0.273
same,glycan array binding signal (z-score),[8],14.3
same,glycan array binding signal (z-score),[9],5.64
same,glycan array binding signal (z-score),[10],-0.327
same,glycan array binding signal (z-score),[11],0.898
same,glycan array binding signal (z-score),[12],0.272
same,glycan array binding signal (z-score),[13],1.94
same,glycan array binding signal (z-score),Fuc(a1-4)GlcNAc,-0.036
same,glycan array binding signal (z-score),Gal(b1-3)GlcNAc(b1-2)Man,2.77
same,glycan array binding signal (z-score),[14],-0.376
same,glycan array binding signal (z-score),[15],-0.31
same,glycan array binding signal (z-score),Gal(b1-3)GlcNAc6S,-0.259
same,glycan array binding signal (z-score),[16],5.04
same,glycan array binding signal (z-score),[17],0.281
same,glycan array binding signal (z-score),[18],-0.333
same,glycan array binding signal (z-score),[19],0.024
same,glycan array binding signal (z-score),[20],-0.238
same,glycan array binding signal (z-score),[21],-0.271
same,glycan array binding signal (z-score),Gal(b1-4)GlcNAc6P,-0.455
same,glycan array binding signal (z-score),[22],-0.412
same,glycan array binding signal (z-score),GalNAc(b1-4)GlcNAc6S,-0.421
same,glycan array binding signal (z-score),GalNAc6S(b1-4)GlcNAc,2.78
same,glycan array binding signal (z-score),Glc(b1-4)Glc,2.25
same,glycan array binding signal (z-score),Glc(b1-6)Glc,-0.327
same,glycan array binding signal (z-score),[23],-0.607
same,glycan array binding signal (z-score),[24],-0.083
same,glycan array binding signal (z-score),[25],-0.482
same,glycan array binding signal (z-score),[26],0.26
same,glycan array binding signal (z-score),[27],-0.468
same,glycan array binding signal (z-score),[28],-0.453
same,glycan array binding signal (z-score),GlcNAc(b1-6)GalNAc,-0.174
same,glycan array binding signal (z-score),[29],0.102
same,glycan array binding signal (z-score),Man(a1-6)Man,-0.69
same,glycan array binding signal (z-score),MurNAc(b1-4)GlcNAc,-0.3
same,glycan array binding signal (z-score),[30],-0.268
same,glycan array binding signal (z-score),[31],-0.603
same,glycan array binding signal (z-score),[32],0.28
same,glycan array binding signal (z-score),[33],-0.452
same,glycan array binding signal (z-score),[34],0.026
same,glycan array binding signal (z-score),[35],-0.642
same,glycan array binding signal (z-score),[36],-0.633
same,glycan array binding signal (z-score),[37],-0.473
same,glycan array binding signal (z-score),[38],-0.533
same,glycan array binding signal (z-score),Neu5Ac(b2-6)GalNAc,-0.414
same,glycan array binding signal (z-score),Neu5Gc(a2-3)Gal(b1-4)Glc,-0.297
